S1P4 antag: S1P4 receptor antagonists, primary screen, cell-based | Sphingosine 1-phosphate receptor 4 (Homo sapiens), O95977 | S1P4-expressing cells, antagonist mode, reporter read-out | inhibition, % at 4.98 µM | 0.26% of 220,000 active; in the data active means inhibition above about 29%
Target sequence (O95977 whole entry, looked up): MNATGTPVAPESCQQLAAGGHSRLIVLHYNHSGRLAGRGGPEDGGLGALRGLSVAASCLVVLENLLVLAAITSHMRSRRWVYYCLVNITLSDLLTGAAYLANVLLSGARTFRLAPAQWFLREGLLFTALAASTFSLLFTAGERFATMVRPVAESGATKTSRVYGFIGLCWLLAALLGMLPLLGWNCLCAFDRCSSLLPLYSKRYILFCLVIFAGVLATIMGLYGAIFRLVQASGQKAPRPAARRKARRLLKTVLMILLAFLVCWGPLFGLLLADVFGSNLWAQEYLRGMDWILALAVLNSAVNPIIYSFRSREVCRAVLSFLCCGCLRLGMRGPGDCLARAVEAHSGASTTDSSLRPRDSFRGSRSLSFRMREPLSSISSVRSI
S1P3 antag: S1P3 receptor antagonists, primary screen, cell-based. CHO S1P3 NFAT-BLA reporter, FRET fluorescence, antagonist mode. inhibition, % at 4.98 µM. 0.27% of 170,000 active. Sphingosine 1-phosphate receptor 3 (Homo sapiens), Q99500;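 active means inhibition above the plate cutoff, the mean inhibition of test wells on that plate plus 3 SD, cut at about 28% in these data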;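 further: cells challenged with S1P at its EC80 of 0.8 µM; blue over green emission ratio from cleaved BLA substrate after 4 h stimulation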
Target sequence (Q99500 whole entry, looked up): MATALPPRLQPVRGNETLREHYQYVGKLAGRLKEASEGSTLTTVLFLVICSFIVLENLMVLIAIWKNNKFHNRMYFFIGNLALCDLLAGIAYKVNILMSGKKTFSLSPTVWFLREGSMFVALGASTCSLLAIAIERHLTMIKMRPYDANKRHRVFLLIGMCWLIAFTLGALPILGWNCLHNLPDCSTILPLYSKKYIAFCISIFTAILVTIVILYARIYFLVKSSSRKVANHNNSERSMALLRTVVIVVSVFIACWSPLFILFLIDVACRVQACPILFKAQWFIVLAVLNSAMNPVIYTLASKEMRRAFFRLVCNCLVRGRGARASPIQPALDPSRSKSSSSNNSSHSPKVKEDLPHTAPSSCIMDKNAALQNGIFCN
HSF1 activator: HSF-1 activators, primary screen, NIH3T3-HGL cells, MG132 stress, luminescence, single point | activation, % at 9 µM | NIH3T3-HGL HSF-1 luciferase reporter, 8 h; 100% = twice DMSO control signal | 1.7% of 300,000 active | AID 504408, 2011;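 active means mean replicate activation of at least 50% with a set share of replicates each reaching 50%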
HSF1 inhib: HSF1 inhibitors in luciferase reporter cells, primary screen, cell-based, NIH3T3, luminescence. NIH3T3-HGL HSE-luciferase, MG132-induced, luminescence 8 h; stronger effect = lower value. 0.77% of 300,000 active. activity change, negative = inhibition, % at 7.5 µM (by protocol). AID 2098, 2009;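 active means more than half of replicate wells show activity change below -50%, luminescence cut by over half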;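 further: luciferase reports HSF-1 transcriptional activity via heat shock element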
S1P4 ag: S1P4 receptor agonists, primary screen, cell-based | Sphingosine 1-phosphate receptor 4 (Homo sapiens), O95977 | S1P4-expressing cell line, agonist reporter assay | activation, % at 4.98 µM | 0.35% of 220,000 active | AID 1509, 2009; in the data active means activation above about 11%
Hsp70 activator: Hsp70 transcriptional activators, primary screen, cell-based, HeLa, Hsp70 promoter luciferase, luminescence, 10 µM. 0.04% of 200,000 active. activation, % at 10 µM. AID 1203, 2008. HeLa Hsp70 promoter luciferase reporter; scaled: vehicle 0, proteasome-inhibitor control 100%;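 active means activation above the mean across all tested compounds plus 3 SD, cutoff set per campaign, cut at about 5.5% in these data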
Large screens that a line does not name were inactive. Compounds with a hit are over-represented: about 2.9% of the library has one in this group of screens.

CCn1ccnc1CN(C)Cc1nc(Cc2cccc(C(F)(F)F)c2)no1	none
Cc1cc2c3c(c1)C1(C(=O)N3C(C)(C)CC2C)C(C#N)=C(N)Oc2cc(O)ccc21 (stereo not given)	HSF1 activator 67
O=C(NCCN1CCOCC1)c1ccc(-c2ccccc2)cc1	none
Cc1nonc1CC(=O)N1CCCC(C(=O)c2cccc(C(F)(F)F)c2)C1 (stereo not given)	none
O=C(Nc1ccc2c(c1)CCCN2C(=O)c1ccco1)c1cc([N+](=O)[O-])ccc1Cl	HSF1 activator 74.5 (no result: S1P4 antag, S1P3 antag, S1P4 ag, Hsp70 activator)
COc1ccc(N2CCN(C(=O)C3CCN(C(=O)c4ccc([N+](=O)[O-])cc4)CC3)CC2)cc1	none (no result: S1P4 antag, S1P3 antag, S1P4 ag, Hsp70 activator)
O=C1c2ccccc2C(Nc2ccc3c(c2)OCCO3)N1Cc1ccc2c(c1)OCO2 (stereo not given)	HSF1 inhib -64.2
Cn1c(CN2CCOCC2)nc2cc(NC(=O)COc3ccccc3)ccc21	none (no result: HSF1 activator, HSF1 inhib)
CC(=O)Nc1c(-c2cc(=O)oc3cc(C)ccc23)oc2ccccc12	none (no result: S1P4 antag, S1P3 antag, S1P4 ag, Hsp70 activator)
COc1ccc(CNC2CCSc3ccccc32)cc1OC (stereo not given)	HSF1 activator 63 (no result: S1P4 antag, S1P3 antag, S1P4 ag, Hsp70 activator)
Cc1ccc(-c2ccc(=O)n(CCC(=O)NCCN3CCCCC3C)n2)cc1 (stereo not given)	HSF1 inhib -74.5
CCn1c(C)cc(/C=C2/NC(=O)N(c3ccccc3)C2=O)c1C	HSF1 inhib -52.1
Cc1c(-n2cc(C(=O)c3ccccc3O)cc(C#N)c2=O)c(=O)n(-c2ccccc2)n1C	HSF1 activator 109.5
CC(NC(=O)c1ccc2c(c1)OCO2)c1ccccc1 (stereo not given)	HSF1 inhib -71 (no result: S1P4 antag, S1P3 antag, S1P4 ag, Hsp70 activator)
COc1cc(CC(=O)N(c2ccccc2)c2nc(C)cs2)cc(OC)c1OC	HSF1 activator 61.6
Cc1ccc(S(=O)(=O)c2c(O)c3ccc(C(=O)O)cc3[nH]c2=O)cc1	none (no result: S1P4 antag, S1P3 antag, S1P4 ag, Hsp70 activator)
Cc1ccnc(NC(=O)Nc2ccc(F)cc2)c1	HSF1 activator 61.3
Cc1ccccc1CC1SC(N)=NC1=O (stereo not given)	none (no result: S1P4 antag, S1P3 antag, S1P4 ag, Hsp70 activator)
C=C1CCC[C@]2(C)C[C@H]3OC(=O)C(CNC(CC)CO)[C@H]3CC12 (stereo not given in full)	HSF1 activator 142.1 (no result: S1P4 antag, S1P3 antag, S1P4 ag, Hsp70 activator)
COc1cccc(-c2n[nH]c(=S)n2Cc2ccco2)c1	none (no result: Hsp70 activator)
Cc1ccc(NC(=S)Nc2ccccn2)cc1C	none (no result: Hsp70 activator)
CC(=O)NC(CC(=O)O)c1ccc([N+](=O)[O-])cc1 (stereo not given)	none (no result: Hsp70 activator)
CC(C)c1ccccc1-n1c(-c2cccnc2)n[nH]c1=S	HSF1 inhib -65.1
Cc1ccc(NC(=S)Nc2cccc3cnccc23)c(C)c1	HSF1 activator 72.6
Cc1ccc(SCc2ccc(C(=O)N3CCCC3)cc2)cc1	HSF1 activator 58
CCc1ccc(-c2cn3c(n2)SCC3)cc1	HSF1 activator 51.1
COc1ccc(-c2csc3nc(-c4ccccc4OC)oc(=O)c23)cc1	HSF1 activator 91
CCC(Sc1nc2ccccc2s1)C(=O)Nc1nnc(C)s1 (stereo not given)	none (no result: S1P3 antag)
O=C(C=P(c1ccccc1)(c1ccccc1)c1ccccc1)c1ccccc1-c1ccccc1C(=O)C=P(c1ccccc1)(c1ccccc1)c1ccccc1	none (no result: S1P4 antag, S1P3 antag, S1P4 ag, Hsp70 activator)
Cc1cccc(C(=O)OCC(=O)c2ccc3c(c2)OCO3)c1O	HSF1 activator 66 (no result: S1P4 antag, S1P3 antag, S1P4 ag, Hsp70 activator)
Cc1cccc(NC(=O)c2ccc([N+](=O)[O-])s2)c1C	HSF1 activator 55.7
COc1cc(C(=O)Nc2ccccc2N2CCCCC2)cc(OC)c1OC	none (no result: S1P4 antag, S1P3 antag, S1P4 ag, Hsp70 activator)
Cc1cccc(NC(=S)Nc2ccccn2)c1	HSF1 activator 58.5 (no result: Hsp70 activator)
O=C(CC1C(=O)NCCN1Cc1cccc(Oc2ccccc2)c1)NCCc1ccccn1 (stereo not given)	none
CCCNC(=O)c1noc2c1CCc1ccccc1-2	none
COC(=O)Cc1c(C)c2ccc(OCC(=O)N3CCCC(C)C3)c(C)c2oc1=O (stereo not given)	none (no result: S1P4 antag, S1P3 antag, S1P4 ag, Hsp70 activator)
COc1ccc(OC)c(NC(=O)c2c(NC(=O)CNCc3ccco3)sc3c2CCC3)c1	none
CC12CCC(=O)N1C(C(=O)N1CCN(S(=O)(=O)c3cccc(C(F)(F)F)c3)CC1)CS2 (stereo not given)	none (no result: S1P4 antag, S1P3 antag, S1P4 ag, Hsp70 activator)
Cc1ccc(NC(=O)COC(=O)c2ccc3c(c2)OCO3)cc1S(=O)(=O)N1CCCCC1	HSF1 activator 56
CCCCOC(=O)CCc1c(C)[nH]c(=O)c(C#N)c1C	none
CCCc1cc(=O)oc2cc(OCC(=O)NCCCN3CCOCC3)c(Cl)cc12	none (no result: S1P4 antag, S1P3 antag, S1P4 ag, Hsp70 activator)
Cc1cc(C)c(C)c(S(=O)(=O)N2CCC(C(=O)NCC(c3ccccc3)N(C)C)CC2)c1C (stereo not given)	none (no result: S1P4 antag, S1P3 antag, S1P4 ag, Hsp70 activator)
O=C(O)c1cc(/C=N\O)ccc1OCc1ccccc1	none
C=CCOc1ccc(/C=C/C(=O)OCC(=O)NCCCc2ccccc2)cc1	none (no result: S1P4 antag, S1P3 antag, S1P4 ag, Hsp70 activator)
CC(NC(=O)COC(=O)CCc1nc(=O)c2ccccc2n1C)c1ccccc1 (stereo not given)	none
COc1ccccc1N(C(=O)c1ccco1)C(C(=O)NC1CCCCC1)c1cc(OC)c(OC)c(OC)c1 (stereo not given)	none (no result: S1P4 antag, S1P3 antag, S1P4 ag, Hsp70 activator)
Cc1ccnc(NC(=O)c2cc3cc(F)ccc3s2)c1	HSF1 activator 72.4 (no result: S1P4 antag, S1P3 antag, S1P4 ag, Hsp70 activator)
COC(=O)C(C)(C)ONC(=O)Nc1ccc(Br)cc1	none
O=C(Nc1nc(-c2ccccc2)cs1)C1CCCCN1S(=O)(=O)c1ccccc1 (stereo not given)	S1P3 antag 98 (no result: HSF1 activator, HSF1 inhib)
COC(=O)c1cc(S(=O)(=O)NCc2ccc(F)cc2)cn1C	HSF1 inhib -53 (no result: S1P4 antag, S1P3 antag, S1P4 ag, Hsp70 activator)
Cc1ccc2c(c1)N(CCC(=O)NCc1cccs1)C(=O)C(C)O2 (stereo not given)	none (no result: S1P3 antag)
CCOC(=O)c1ccc(NC(=O)N2CCN(S(C)(=O)=O)CC2)cc1	HSF1 inhib -53.0
Nc1ccccc1C(=O)NNC1=C(C(=O)C(F)(F)F)CCC1	HSF1 inhib -52.3 (no result: Hsp70 activator)
O=C(OC1CCCCC1)c1cc2ccccc2oc1=O	HSF1 activator 51.5 (no result: S1P4 antag, S1P3 antag, S1P4 ag, Hsp70 activator)
O=C1c2ccccc2C(=O)N1CCc1csc(-c2cccc(F)c2)n1	HSF1 activator 82.7 (no result: S1P3 antag)
Cc1ccc(NC(=O)CSc2ncccc2C(=O)Oc2cccc([N+](=O)[O-])c2)cc1Cl	HSF1 activator 82.2
CN(C)S(=O)(=O)c1ccc(/C(O)=C2/C(=O)C(=O)N(Cc3cccnc3)C2c2cccs2)cc1 (stereo not given)	none
COc1ccc(C(=O)Nc2cccc3cccnc23)cc1OC	HSF1 activator 68.2 (no result: S1P3 antag)
COc1cccc(/C=N/Nc2nc(Nc3ccc([N+](=O)[O-])cc3)nc(N3CCCC3)n2)c1O	none
COc1cccc(-n2c(SCC(=O)NCC3CCCO3)nc3c(c2=O)SCC3)c1 (stereo not given)	HSF1 inhib -71.7 (no result: S1P4 antag, S1P3 antag, S1P4 ag, Hsp70 activator)
C#Cc1ccc2c(c1)COc1c3ccccc3nn1-2	HSF1 activator 61.4 (no result: S1P4 antag, S1P3 antag, S1P4 ag, Hsp70 activator)
CCOCCCNC(=O)c1ccc2c(c1)N(CC)C(=O)c1ccccc1S2=O (stereo not given)	none (no result: S1P4 antag, S1P3 antag, S1P4 ag, Hsp70 activator)
O=C(COC(=O)c1ccccc1[N+](=O)[O-])c1ccc2c(c1)OCO2	HSF1 inhib -66 (no result: S1P4 antag, S1P3 antag, S1P4 ag, Hsp70 activator)
Cc1cc(N/N=C/c2ccc(O)c(C)c2O)nc(-c2ccccc2O)n1	HSF1 inhib -59.2
Clc1ccc(COn2c(-c3ccc(Cl)cc3)nc3ccccc32)cc1	HSF1 activator 60 (no result: S1P3 antag)

Assay outcomes (PubChem)
